# Luciferase inh: Firefly luciferase inhibition profiling of diverse chemical library using quantitative high-throughput screening | Luciferin 4-monooxygenase (Photinus pyralis), P08659 | purified P. pyralis luciferase, luminescence, biochemical | Potency, µM (highest dose often 115 µM), actives largely listed as inhibitors | actives 2.5% (n = 76,000) | AID 1347043, 2019; note: nearly all actives have a fitted effect of over 65% in size
#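 Purified 10nM P. pyralis luciferase with 10uM D-luciferin and 10uM ATP in 50mM Tris acetate pH 7.5, 10mM Mg acetate, 0.01% Tween-20, 0.05% BSA. qHTS titration; luminescence read by CCD imager.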
# SNCA viab count: GF-AFC viability counterscreen for inhibitors of alpha-synuclein gene (SNCA) expression | HEK-293-SNCA-luc viability, GF-AFC fluorescence, 24 h | Potency, µM (highest dose often 57.1 µM), without a hit: at the highest dose activity change, negative = cytotoxicity, actives largely listed as cytotoxic | actives 0.12% (n = 150,000) | AID 1671193, 2021;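 note: 0% = DMSO-treated cells and -100% = medium-only wells without cells; nearly all actives have a fitted effect of over 30% in size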
#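 Cytotoxicity counterscreen: after 24 h compound treatment of genome-edited SNCA-luciferase HEK-293 cells, live-cell protease substrate GF-AFC read by fluorescence after 30 min; activity scaled between DMSO (0%) and medium-only (-100%), curves Hill-fitted.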
# SNCA expr inh: Primary qHTS assay for inhibitors of alpha-synuclein gene (SNCA) expression; Potency, µM (doses to about 57.2 µM), inactives show at the top dose activity change, negative = inhibition, most hits filed as inhibitors; actives 0.17% (n = 140,000); HEK-293 SNCA-luciferase knock-in, luminescence, 24 h; AID 1671194, 2021;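 note: plate controls were DMSO cells for no effect and cell-free wells for full effect; nearly all actives have a fitted effect of over 45% in size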
# HEK293 tox: Cytotoxic Profiling in HEK 293 Cell Line of Diverse Libraries Using Quantitative High-Throughput Screening; Potency, µM (top dose mostly 115 µM), for inactives: at the top dose activity change, negative = cytotoxicity, usual class: inhibitors; actives 6.6% (n = 94,000); HEK 293 viability, ATP luminescence (CellTiter-Glo), 48-72 h; note: nearly all actives have a fitted effect of over 60% in size
#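 HEK 293 cells at 250 cells/well were exposed to compounds by pintool transfer for 48 or 72 hr at 37 degree Celsius, 5% CO2. Viability was read as ATP-coupled luminescence with CellTiter-Glo after 10 min at room temperature.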
# NIH3T3 tox: Cytotoxic Profiling in NIH 3T3 Cell Line of Diverse Libraries Using Quantitative High-Throughput Screening; NIH 3T3 viability, CellTiter-Glo ATP luminescence, 48-72 h; Potency, µM (doses to about 96.7 µM), for inactives: at the highest dose activity change, negative = cytotoxicity, actives largely listed as inhibitors; actives 4.3% (n = 94,000); AID 1345082, 2018; note: nearly all actives have a fitted effect of over 55% in size
#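 First NIH 3T3 cells are plated at 400 cells/well; next compound is pinned in; then plates incubate 48 or 72 hr at 37 °C; finally CellTiter-Glo is added and luminescence read after 10 min.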
# hNpr1 antagonist: Natriuretic polypeptide receptor (hNpr1) antagonism - Primary qHTS. HEK293 hNpr1 GloSensor cGMP, ANP-stimulated luminescence. Potency, µM (doses to about 46.3 µM), without a hit: at the highest dose activity change, negative = inhibition, usual class: inhibitors. Atrial natriuretic peptide receptor 1 (Homo sapiens), P16066. actives 1.6% (n = 76,000); calls by dose curve; note: nearly all actives have a fitted effect of over 60% in size
#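 Compound pre-incubated 30 min at room temperature on GloSensor-loaded HEK293 cells stably carrying hNpr1 and the pGS-40F cGMP biosensor. Stimulation uses hNppA at 0.1 nM final; luminescence is taken at baseline and 20 min post-agonist.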
# * = called active by the depositor; i = inactive; ? = inconclusive; nt = no result given; [ ] = another dose, or the depositor's remark. This is a sample that favours compounds with a hit; in the whole collection about 7.4% have one here. Unless noted, calls come from the whole dose curve; as a rule, active = well fitted curve in the direction sought with a large enough effect; inconclusive = small, poorly fitted or top-dose-only effect, or another doubt; inactive = no such curve, though single readings can be large; an effect the other way counts as inactive or inconclusive. Unless noted, % is set by controls: 0 for no effect and ±100 for the full control effect; potency is the fitted concentration of half-maximal effect.
SMILES,Luciferase inh,SNCA viab count,SNCA expr inh,HEK293 tox,NIH3T3 tox,hNpr1 antagonist
CCC1(O)CCCN(C(=O)c2cc(COc3ccccc3OC)[nH]n2)C1 (stereo not given),i,3%,25%,-4%,-29%,-10%
COCCN1Cc2nc(Nc3ccc(C(F)(F)F)cc3)ccc2OCC1=O,i,-13%[87.6 µM],6%[87.6 µM],?,?,-23%[70.6 µM]
O=C(Nc1cccc(-c2nnc3n2CCCC3)c1)c1ccc[nH]c1=O,i,-6%,-26%,0%,i,-1%
O=C(CCC1CCN(C(=O)[C@H]2C[C@@H]3C=C[C@H]2C3)CC1)N1CCC(Cc2ccccc2)CC1,i,8%,-10%,45µM*,?,?
CCCn1ccnc1CN1CCCC12CCN(c1ccc(C(F)(F)F)cn1)CC2,i,-17%,-30%,35µM*,?,-1%
O=C1CC2(CCN(C(=O)c3ccccn3)CC2)Oc2cc(Cl)ccc21,i,2%,1%,?,-42%,-13%
Cn1ncc2c(C(=O)NCc3cccnc3)cc(-c3cccc(F)c3)nc21,nt,nt,nt,79µM*,?,nt
COc1ccc(CN2CCN(c3ccnc(C)n3)CC2CCO)c(C)c1C (stereo not given),i,-10%,-9%,?,-13%,4%
O=C(C[C@@H]1CCNC[C@@H]1Cc1cc(COc2ccccc2)on1)N1CCC(Cc2ccccc2)CC1,i,-27%,-9%,25µM*,28µM*,-17%
CCc1nc2c(c(-c3ccc(Cl)cc3)n1)CN(C(C)=O)CC2,i,-7%[87.6 µM],-14%[87.6 µM],-26%[172 µM],-26%[138 µM],-1%[70.6 µM]
COCCn1c(=O)n([C@H]2CCCN(C(=O)c3nn(C)c4ccccc34)C2)c2ncccc21,i,11%,10%,?,-23%,10%
Cc1cccc(NC(=O)CSc2nc3ccc(NC(=O)COc4ccccc4F)cc3s2)c1,nt,8%,36%,nt,nt,nt
Cc1ccc(C2=NC3(CCN(C(=O)c4ccco4)CC3)ON2)cc1,28µM*,1%,104%,-24%,-16%,-13%
Cc1cn2nc(C(=O)NCCCc3ccccc3)cc2c(=O)[nH]1,14µM*,1%,75%,-24%,-25%,15%
Cc1ccc(-c2cnc([C@@H]3COCCN3CC3CC3)[nH]2)cc1,i,0%[87.6 µM],-20%[87.6 µM],63µM*,-19%[174 µM],3%[70.6 µM]
Cc1nn(-c2ccccc2)c2c1C(C(C)C)N(C1CCN(C(=O)c3ccccc3F)C1)C2=O (stereo not given),nt,nt,nt,79µM*,?,nt
COc1ccc(NC(=O)Nc2cccn3nc(C)nc23)cc1,18µM*,-8%,119%,?,?,-14%
CCOC(=O)[C@@H]1[C@@H](O)C(=O)N(Cc2ccccc2)C12CCN(C(=O)N(C)C)CC2,nt,nt,nt,-3%,?,nt
O=C(NC1CCN(c2cc(-c3ccccc3)[nH]n2)CC1)c1ccsc1,?,4%,116%,79µM*,-6%,-19%
COc1ccc(CNC(=O)CC[C@H]2CNC(=O)[C@@H]3[C@@H](CCN3Cc3ncc[nH]3)N2C)cc1,i,7%,-16%,-2%,2%,5%
Cc1ccc(S(=O)(=O)c2ccc([N+](=O)[O-])o2)cc1,nt,9.5µM*,nt,nt,nt,nt
CC(C)CNc1nccc(C2(c3ccccc3Cl)CCNCC2)n1,i,-14%,13%,25µM*,28µM*,-6%
O=C(c1ccc2nccn2c1)N1CCCC1,nt,7%[87.6 µM],6%[87.6 µM],i,i,nt
CN(c1cc(=O)c2ccnc(-c3cccc(CO)c3)c2o1)C1CCOCC1,i,3%[87.6 µM],25%[87.6 µM],-9%[172 µM],25µM*,1%[70.6 µM]
CCNC(=O)N(C1CC1)C1CCOC2(CCN(C(=O)c3nccc4ccccc34)CC2)C1 (stereo not given),i,7%,6%,i,0%,-1%
SMILES,Luciferase inh,SNCA viab count,SNCA expr inh,HEK293 tox,NIH3T3 tox,hNpr1 antagonist
O=C(NCc1ccccc1F)C1CCN(C(=O)c2ncn3c2COC(c2ccc(Cl)cc2)C3)CC1 (stereo not given),?,3%,62%,-2%,-10%,0%
O=C(NC1CCCCC1)O[C@@H]1CO[C@H]2[C@@H]1OC[C@@H]2n1nnnc1Sc1ccccc1,i,-1%[87.6 µM],-10%[87.6 µM],100µM*,?,-11%[70.6 µM]
CC(=O)Nc1ccc(C(=O)N2CCC3(CC2)CC(NC(C)=O)c2ccccc23)cc1 (stereo not given),nt,-5%,-18%,i,i,nt
Cc1ccccc1-c1nccc2c(=O)cc(N3CCOCC3)oc12,i,6%[87.6 µM],-3%[87.6 µM],?,35µM*,4%[70.6 µM]
Cn1ncc(N2CCN(CC3(O)CCCNC3)CC2)cc1=O (stereo not given),i,0%,9%,?,-19%,1%
COc1ccc(NC(=O)N2CCc3c(c4ccccc4n3C)C2)cc1,?,-9%,87%,?,?,-3%
COc1ccc(NC(=O)N[C@@H]2C=C[C@@H](c3c(C)nn(-c4ccccn4)c3C)C2)cc1,?,-18%[87.6 µM],72%[87.6 µM],71µM*,112µM*,-19%[70.6 µM]
COc1cccc(CN2CC[C@H](c3nc4ccccc4[nH]3)C2)c1,i,-3%[87.6 µM],14%[87.6 µM],?,-18%[138 µM],3%[70.6 µM]
c1cncc(-c2ccnc(NCCCN3CCCc4ccccc43)n2)c1,i,6%,-9%,?,22µM*,-18%
Cc1cc(C2CCCN2C(=O)c2ccc(-c3ccccc3Cl)o2)no1 (stereo not given),?,-8%,57%,45µM*,?,4%
Cc1cnn(CCC(=O)N2C[C@@H](CO)[C@H](c3ccncc3)C2)c1,i,6%,2%,-9%,-1%,-19%
